Reference: PubChem BioAssay (NCATS)
Inconclusive results are not listed. Calls of active or inactive are those of the source. Unless noted, calls come from the whole dose curve; as a rule, active = well fitted curve in the direction sought with a large enough effect; inconclusive = small, poorly fitted or top-dose-only effect, or another doubt; inactive = no such curve, though single readings can be large; an effect the other way counts as inactive or inconclusive.

Columns and labels:
[1] = Cell Viability - BJ (AID 421; calls by dose curve;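 note: potency is the fitted concentration of half-maximal effect; cells exposed to compound for 40 hours at 37 °C before readout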); conditions: BJ fibroblast viability, qHTS
How it was run: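 Cytotoxicity as drop in intracellular ATP (CellTiter-Glo, 20 min RT) after 40 hr compound exposure of BJ fibroblasts at 37 °C. Titrations scaled between DMSO and 100 uM tamoxifen, Hill-fitted for AC50.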

[2] = Cell Viability - Mesenchymal (AID 546); conditions: mesenchymal cells viability, qHTS; series mostly up to 91.7 µM;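 note: cells exposed to compound for 40 hours before reading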
How it was run: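 Human kidney mesenchymal cells from normal renal glomeruli, 1000 cells/well, rested 5 hr at 37 °C, then treated 40 hr at 37 °C in complete medium. Cellular ATP read by CellTiter-Glo luminescence; AC50 from Hill-equation fits.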

[3] = Cellular Toxicity (caspase-3) HepG2 (AID 654); conditions: HepG2 caspase-3 activation, luminescence, 0% = DMSO only, 100% = tamoxifen; series mostly up to 92.2 µM;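 note: cells exposed to compound for 16 hours before reading; 0% = DMSO alone and 100% = caspase signal from 100 µM tamoxifen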
How it was run: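 HepG2 cells (1500/well) were treated 16 h at 37 °C in complete medium, then caspase 3/7 activity was read by Caspase-Glo luminescence. Data were normalized to DMSO and 100 uM tamoxifen; AC50 came from Hill-equation fits of qHTS concentration-response.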

[4] = Cellular Toxicity (caspase-3) HUV-EC-C (AID 656); conditions: HUV-EC-C cells, caspase-3 activation (apoptosis), vehicle = 0, 100 µM tamoxifen = 100%; series mostly up to 92.2 µM
How it was run: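 Luminescent caspase-3/7 activation (aminoluciferin substrate cleavage) in HUV-EC-C cells after 16 hr compound exposure, 37°C. Signal normalized to DMSO basal and 100 uM tamoxifen as 100%; AC50 from concentration-response fitted with the Hill equation.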

[5] = Cellular Toxicity (caspase-3) BJ (AID 658); conditions: BJ fibroblasts, luminescence, normalized: DMSO 0%, staurosporine 100%; series mostly up to 91.7 µM
How it was run: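 BJ human foreskin fibroblasts, 1000 cells/well, treated 16 hours at 37 °C in complete medium; caspase 3/7 activity by Caspase-Glo luminescence after 1 hr at room temperature. Normalized to DMSO and 10 uM staurosporine; AC50 from Hill fits.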

[6] = Cellular Toxicity (caspase-3) MRC-5 (AID 659); conditions: MRC-5 cells, luminescence, normalized: DMSO 0%, 10 µM staurosporine 100%; series mostly up to 91.7 µM
How it was run: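 MRC-5 human normal lung fibroblasts, 1500 cells/well, treated 16 h at 37 °C in complete medium. Caspase 3/7 measured by Caspase-Glo luminescence after 1 h at room temperature. Normalized to DMSO and 10 uM staurosporine; AC50 from Hill fit.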

[7] = Cellular Toxicity (caspase-3) SK-N-SH (AID 661); conditions: SK-N-SH caspase-3 activation, qHTS; series mostly up to 91.7 µM
How it was run: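 Human SK-N-SH neuroblastoma cells, 1500/well, were exposed to compounds for 16 hours at 37 °C. Caspase-Glo 3/7 luminescence was normalized to DMSO (basal) and 10 uM staurosporine (100%), and AC50 came from a Hill fit.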

[8] = Cellular Toxicity (caspase-3) Hek293 (AID 664); conditions: HEK293 caspase-3 activation, DMSO = 0%, 100 µM tamoxifen = 100%; at 92.2 µM (top of the series);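 note: cells exposed to compound for 16 h at 37 °C before readout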
How it was run: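 HEK293 cells in complete medium treated 16 h at 37 °C, then Caspase-Glo 3/7 luminescence read after 20 min at room temperature. Normalized to DMSO and 100 uM tamoxifen; AC50 from Hill fit of concentration-response.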

[9] = MultiTox-Fluor Cytotoxicity Assay - LYMP1-001 - Dead Cells (AID 946); conditions: LYMP1-001 lymphoblastoid cells, dead-cell protease fluorescence; series mostly up to 92.2 µM
How it was run: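 Cytotoxicity as increased dead-cell protease fluorescence (bis-AAF-R110, 485/520 nm), read 60 min after MultiTox-Fluor reagent. Human lymphoblastoid line exposed 16 h; Hill-fitted AC50, with DMSO as 0% and 15 uM tetraoctylammonium bromide as 100%.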

[10] = Cell Viability - LYMP1-002 - Assay at 16 hr (AID 948); conditions: LYMP1-002 lymphoblastoid cell viability; series mostly up to 92.2 µM;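 note: 0% = DMSO alone and full effect = 92 µM tetraoctylammonium bromide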
How it was run: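 LYMP1-002 human lymphoblastoid cells, 2500/well; 5 hr 37 C; cpd 16 hr 37 C; CellTiter-Glo 30 min RT; luminescence (ATP). Concentration-response, Hill-fit AC50. Pos ctrl tetraoctylammonium bromide.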

[11] = MultiTox-Fluor Cytotoxicity Assay - LYMP1-002 - Live Cells (AID 955); conditions: LYMP1-002 lymphoblastoid live-cell protease fluorescence viability; series mostly up to 46.1 µM; note: % is set by controls: 0 for no effect and ±100 for the full control effect
How it was run: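 Human lymphoblastoid LYMP1-002 cells, 2500/well, treated 16 h at 37 C in complete medium. Live-cell protease activity via GF-AFC fluorescence (Ex/Em 405/510) after 60 min reagent incubation; AC50 from Hill fits.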

[12] = MultiTox-Fluor Cytotoxicity Assay - LYMP1-003 - Dead Cells (AID 961); conditions: LYMP1-003 lymphoblastoid cells, dead-cell protease fluorescence; series mostly up to 92.2 µM; note: nearly all actives have a fitted effect of over 70% in size
How it was run: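 Dead-cell protease release, detected as bis-AAF-R110 fluorescence at 485/520 nm, was measured in LYMP1-003 cells after 16 h compound treatment at 37 C. AC50 values came from Hill-modeled qHTS curves normalized to DMSO (0%) and 15 uM tetraoctylammonium bromide (100%).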

[13] = MultiTox-Fluor Cytotoxicity Assay - LYMP1-003 - Live Cells (AID 962); conditions: LYMP1-003 lymphoblastoid cells, MultiTox-Fluor live-cell protease fluorescence; series mostly up to 92.2 µM;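 note: 0% = DMSO only and full loss = 92 µM tetraoctylammonium bromide; cytotoxic hits lower the live-cell protease signal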
How it was run: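 LYMP1-003 lymphoblastoid cells, 2500/well in complete medium, treated 16 h at 37 C; live-cell protease cleavage of GF-AFC read by fluorescence (Ex/Em 405/510) after 60 min reagent; AC50 from Hill fits of concentration-response.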

[14] = Cell Viability - LYMP1-003 - Assay at 24 hr (AID 963); conditions: LYMP1-003 lymphoblastoid cell viability; series mostly up to 92.2 µM;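 note: plate controls were DMSO only for no effect and tetraoctylammonium bromide positive control for full effect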
How it was run: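 Human lymphoblastoid LYMP1-003 cells, 2500/well, treated 24 h at 37 C in complete medium. Viability read as intracellular ATP by CellTiter-Glo luminescence after 30 min at room temperature; AC50 from Hill-equation fits of qHTS concentration-response.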

[15] = Cell Viability - LYMP2-003 (AID 965); conditions: LYMP2-003 lymphoblastoid cell viability; series mostly up to 92.2 µM;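 note: cells exposed to compounds for 24 h before reading; 0% = DMSO only and full effect = 92 µM tetraoctylammonium bromide; nearly all actives have a fitted effect of over 50% in size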
How it was run: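 CellTiter-Glo luminescence (cellular ATP) after 24 h compound exposure at 37 C in complete medium; 2500 cells/well, 5 h settling beforehand. Concentration-response fitted to standard Hill equation for AC50. Tetraoctylammonium bromide served as positive control.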

[16] = Cell Viability - LYMP2-025 (AID 976); conditions: LYMP2-025 lymphoblastoid cell viability; series mostly up to 92.2 µM;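 note: plate controls were DMSO only for no effect and tetraoctylammonium bromide control for full effect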
How it was run: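 Human lymphoblastoid LYMP2-025 cells, 2500/well, exposed 24 h at 37 C in complete medium in 1536-well qHTS. Viability as cellular ATP by CellTiter-Glo luminescence; AC50 from Hill fits of concentration-response data.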

[17] = Cell Viability - LYMP2-016 (AID 984); conditions: LYMP2-016 lymphoblastoid cell viability, qHTS; series mostly up to 92.2 µM; note: % is set by controls: 0 for no effect and ±100 for the full control effect; nearly all actives have a fitted effect of over 55% in size
How it was run: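 qHTS, 1536-well: 2500 LYMP2-016 cells/well, 5 hr 37 C, compound added, 24 hr 37 C, CellTiter-Glo 30 min RT, luminescence. Tetraoctylammonium bromide positive control. AC50 via Hill fit.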

[18] = Cell Viability - LYMP2-026 (AID 989); conditions: LYMP2-026 lymphoblastoid cell viability, qHTS; series mostly up to 92.2 µM; note: % is set by controls: 0 for no effect and ±100 for the full control effect; nearly all actives have a fitted effect of over 50% in size
How it was run: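 Human lymphoblastoid LYMP2-026 cells, 2500/well, exposed to compound 24 h at 37 C in complete medium. Viability as intracellular ATP by CellTiter-Glo luminescence; AC50 from Hill fits of qHTS concentration-response.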

[19] = qHTS Assay for Identification of Small Molecule Inducers of Hypoxia Response (AID 2120; active = well fitted curve in the direction sought with a large enough effect in the signal ratio, with a control signal flat, not every such curve was filed as active; the % refers to the signal ratio; note: 0% is about no effect); conditions: hypoxia response reporter cells, beta-lactamase ratio readout; series mostly up to 104 µM
How it was run: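 HRE-bla ME-180 cells in Opti-MEM with 0.5% dialyzed FBS, pre-plated 4-5 h, then compound titration for 17 h at 37 degrees Celsius. CCF4 loaded 2.5 h at room temperature; 460/530 nm ratio gave %Activity and AC50 for induction.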

[20] = target: Peroxisome proliferator-activated receptor alpha (Homo sapiens) (UniProt Q07869); test: qHTS assay for small molecule agonists of the peroxisome proliferator-activated receptor alpha (PPARalpha) signaling pathway (AID 651778); conditions: PathHunter PPARalpha complementation, chemiluminescence, 6 h; hits give high values; note: % of control where 0% means no effect
How it was run: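 Enzyme-fragment complementation assay in which ligand-bound PPARalpha translocates and forms an active enzyme that generates chemiluminescence. Cells were plated overnight, exposed to compound for 6 hr at 37 C, and then given detection reagent for 60 min at room temperature.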

Sequence of Peroxisome proliferator-activated receptor alpha (Homo sapiens) (Q07869 whole entry, looked up, the tested form may be a part): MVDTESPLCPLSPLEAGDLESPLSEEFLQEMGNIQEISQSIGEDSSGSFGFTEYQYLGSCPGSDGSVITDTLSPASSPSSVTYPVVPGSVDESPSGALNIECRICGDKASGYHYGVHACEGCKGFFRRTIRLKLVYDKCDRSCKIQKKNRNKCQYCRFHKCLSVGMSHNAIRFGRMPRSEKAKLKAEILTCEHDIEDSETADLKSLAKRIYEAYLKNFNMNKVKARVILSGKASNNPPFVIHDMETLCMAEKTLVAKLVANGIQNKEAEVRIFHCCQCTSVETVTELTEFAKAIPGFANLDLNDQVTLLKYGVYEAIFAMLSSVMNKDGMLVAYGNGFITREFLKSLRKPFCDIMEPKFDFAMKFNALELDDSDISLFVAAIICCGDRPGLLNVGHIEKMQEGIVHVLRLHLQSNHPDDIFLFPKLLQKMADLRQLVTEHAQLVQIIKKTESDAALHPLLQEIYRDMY

N#CCc1ccccc1
inactive: Potency [1] > 92 µM | Potency [2] | outcome [3] | outcome [4] | outcome [5] | outcome [6] | Potency [7] | caspase-3 activation [8] -1.14% | outcome [9] | outcome [10] | outcome [11] | Potency [12] | outcome [13] | outcome [14] | Potency [15] | Potency [16] | Potency [17] | Potency [18] | Potency [19] | max response [20] 0.0396%

C=CCBr
inactive: Potency [1] > 92 µM | Potency [2] | outcome [3] | outcome [4] | outcome [5] | outcome [6] | Potency [7] | caspase-3 activation [8] 1.99% | outcome [9] | outcome [10] | outcome [11] | Potency [12] | outcome [13] | outcome [14] | Potency [15] | Potency [16] | Potency [17] | Potency [18] | Potency [19] | max response [20] -4.55%

O=Cc1ccc2c(c1)OCO2
inactive: Potency [1] > 92 µM | Potency [2] | outcome [3] | outcome [4] | outcome [5] | outcome [6] | Potency [7] | caspase-3 activation [8] 0.153% | outcome [9] | outcome [10] | outcome [11] | Potency [12] | outcome [13] | outcome [14] | Potency [15] | Potency [16] | Potency [17] | Potency [18] | Potency [19] | max response [20] -6.34%

O=Cc1ccc(Cl)cc1Cl
inactive: Potency [1] > 92 µM | Potency [2] | outcome [3] | outcome [4] | outcome [5] | outcome [6] | Potency [7] | caspase-3 activation [8] -1.13% | outcome [9] | outcome [10] | outcome [11] | Potency [12] | outcome [13] | outcome [14] | Potency [15] | Potency [16] | Potency [17] | Potency [18] | Potency [19] | max response [20] -4.79%

c1ccc(C2CO2)cc1 (stereo not given)
inactive: Potency [1] > 92 µM | Potency [2] | outcome [3] | outcome [4] | outcome [5] | outcome [6] | Potency [7] | caspase-3 activation [8] -0.153% | outcome [9] | outcome [10] | outcome [11] | Potency [12] | outcome [13] | outcome [14] | Potency [15] | Potency [16] | Potency [17] | Potency [18] | Potency [19] | max response [20] 0.189%

C=COC(C)=O
inactive: Potency [1] > 92 µM | Potency [2] | outcome [3] | outcome [4] | outcome [5] | outcome [6] | Potency [7] | caspase-3 activation [8] 1.36% | outcome [9] | outcome [10] | outcome [11] | Potency [12] | outcome [13] | outcome [14] | Potency [15] | Potency [16] | Potency [17] | Potency [18] | Potency [19] | max response [20] -3.52%
